CtBP-E1A inh: CtBP/E1A binding inhibition; AlphaScreen GST-E1A/His-CtBP binding, 1536-well; active compounds read low; activity change, % (no concentration beside the values); 340,000 tested, 0.49% active; in the data active = activity change below about -65%; inconclusive = mostly about -30% to -63%; also: % is scaled to controls: 0 for no effect and ±100 for the full control effect
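Protein mix (5X: 125 nM each GST-E1A, His-CtBP) was incubated with pinned compound 2 h at 37 deg C in dark, in 50 mM Tris pH 8.0 buffer with 300 mM NaCl. Glutathione donor and nickel acceptor beads followed; AlphaScreen signal read after 1 h.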
Eya2 inh: inhibitors of human Eya2 phosphatase activity; O00167; recombinant Eya2, OMFP fluorescence dephosphorylation (OMFP is methylfluorescein phosphate); Potency, µM (highest dose often 76.9 µM), inactives show at the highest dose activity, negative = inhibition, hits mostly inhibitors; 330,000 tested, 0.006% active; AID 488837; also: potency is read from the fitted curve at half-maximal effect; % is scaled to controls: 0 for no effect and ±100 for the full control effect
Target sequence (O00167 whole entry, looked up): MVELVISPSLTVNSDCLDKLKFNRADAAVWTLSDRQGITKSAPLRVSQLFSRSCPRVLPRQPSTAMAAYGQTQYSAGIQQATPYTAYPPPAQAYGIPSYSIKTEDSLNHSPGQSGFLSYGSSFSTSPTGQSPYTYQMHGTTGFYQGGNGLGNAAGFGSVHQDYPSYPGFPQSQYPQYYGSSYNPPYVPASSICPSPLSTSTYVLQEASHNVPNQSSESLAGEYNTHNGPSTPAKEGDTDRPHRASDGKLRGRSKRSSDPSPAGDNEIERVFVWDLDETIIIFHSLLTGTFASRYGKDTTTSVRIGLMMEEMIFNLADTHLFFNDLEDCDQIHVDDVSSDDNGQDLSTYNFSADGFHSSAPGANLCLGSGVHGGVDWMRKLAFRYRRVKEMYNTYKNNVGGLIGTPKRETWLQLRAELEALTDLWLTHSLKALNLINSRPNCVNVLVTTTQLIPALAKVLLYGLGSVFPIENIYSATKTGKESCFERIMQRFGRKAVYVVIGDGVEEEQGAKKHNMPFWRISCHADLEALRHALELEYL
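Eya2 protein (added as 0.2 uM solution) was preincubated with compound for 10 min at ambient temperature in 50 mM HEPES pH 7.5, 50 mM NaCl, 5 uM MgCl2, 0.05% BSA, 1 mM DTT. OMFP (added at 50 uM) then reacted 10 min; fluorescence read at 485/525 nm.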
Six1-Eya2 blk: inhibitors of human Six1/Eya2 interaction; 360,000 tested, 0.56% active; Q15475+O00167; AlphaScreen GST-Six1/His-Eya2 binding, biochemical; active compounds read low; activity change, % (no concentration beside the values); in the data active = activity change below about -65%; inconclusive = mostly about -30% to -63%; also: % is scaled to controls: 0 for no effect and ±100 for the full control effect
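Compounds are tested against tagged Six1 and Eya2 proteins bridged by glutathione donor and nickel acceptor beads; after a one-hour incubation at 37 °C without light, AlphaScreen emission is recorded.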
GRP78 ERSR act: induces the endoplasmic reticulum stress response in human glioma cells; U87-MG GRP78 promoter luciferase reporter, 16 h; Potency, µM, without a hit: at the top dose activation, usual class: activators; 420,000 tested, 0.02% active; AID 602332; also: potency is read from the fitted curve at half-maximal effect; series mostly up to about 76 µM; % of control where 0% means no effect; nearly all actives have a fitted effect of over 35% in size
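Stably transfected U87-MG glioma cells carrying a GRP78-based luciferase sensor; 16 h compound incubation. Luminescence end-point read 10 min after Bright-Glo addition at room temperature.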
Starred values were filed as active, the others as inactive; ? = inconclusive; . = no result shown. This is a sample that favours compounds with a hit; in the whole collection about 0.58% have one here. Unless noted, calls follow the shape of the dose curve; as a rule, active = well fitted curve in the direction sought with a large enough effect; inconclusive = small, poorly fitted or top-dose-only effect, or another doubt; inactive = no such curve, though single readings can be large; an effect the other way counts as inactive or inconclusive.

SMILES | CtBP-E1A inh | Eya2 inh | Six1-Eya2 blk | GRP78 ERSR act
COc1ccc2c(c1)c1ccc3c(c1n2C)C(=O)C=CC3=O | . | 11% | -69* | -3%
COCCN(C)C(=O)c1cnn(-c2ncc3c(n2)-c2ccccc2CC3)c1C | . | . | . | 1%
Cn1nc(C(=O)Nc2ccc3c(c2)OCO3)c2ccccc2c1=O | -86* | -13% | ? | 19%
O=C(Nc1nc(-c2ccc(S(=O)(=O)N3CCCC3)cc2)cs1)c1ccco1 | -85* | 1% | -69* | -2%
Cc1cccc(NC(=O)CSc2ccc(-c3ccccn3)nn2)c1C | -75* | 6% | -87* | -3%
COCCN(C)C(=O)c1cnn(-c2nccc(-c3cc(C)sc3C)n2)c1C | . | . | . | 3%
Cc1ccc(/C(=N/Nc2ncnc3ccccc23)C(=O)O)cc1 | -77* | 20% | -84* | 1%
C/C(=N\NC(=O)c1cccc(Br)c1)c1ccccn1 | -3 | 0% | -90* | -6%
COc1ccccc1N=Nc1nc(-c2ccccc2)c(-c2ccccc2)[nH]1 | 13 | -1% | ? | 0%
COc1cc2c(cc1OC)-c1cc(NCc3ccccn3)nc(=O)n1CC2 | ? | 16% | -78* | -8%
COc1ccc2cc(CNC3CCS(=O)(=O)C3)c(-c3ccc(OC)c(OC)c3)nc2c1 (centres undefined) | . | . | . | -6%
COc1ccc(-c2csc(NC(=O)Cc3cccc4ccccc34)c2C(=O)O)cc1 | -67* | -3% | -67* | -5%
Cc1ccc(C)n1-c1sccc1C(=O)O | -6 | -1% | -68* | -5%
COc1ccc(C(N)c2csc(Nc3ccc(C(=O)NCCCO)cn3)n2)cc1 (centres undefined) | -79* | . | -76* | -1%
CCOc1ccc(Nc2cc(C)nc(-n3nc(C)cc3C)n2)cc1 | -79* | -1% | -68* | -11%
COc1ccc(-c2cc(=O)oc3c(O)c(O)ccc23)cc1 | -6 | -8% | -21 | -5%
Cc1ccccc1S(=O)(=O)NNC(=O)C(=O)NNc1ccccn1 | -71* | 15% | -82* | -2%
CCOc1ccc(C(=O)NC(=S)Nc2ccccn2)cc1[N+](=O)[O-] | -1 | 14% | 10 | 5%
O=C(NN=C(c1ccccc1)c1ccccn1)c1ccccc1 | 6 | -17% | -68* | 10%
O=C(C[n+]1c(Cl)cc(Cl)c2ccccc21)c1ccccc1 | . | . | . | -3%
COc1ccc(-c2noc(CCC(=O)NCCc3ccccc3)n2)cc1 | -6 | 4% | 7 | 0%
O=S1(=O)Nc2c(ccc3cccnc23)-c2ccccc21 | -89* | 9% | -91* | ?
Cc1oc(C(=O)O)cc1COc1cccc2cccnc12 | -71* | 21% | ? | -2%
COc1ccc(NC(=O)C2CC23CCN(Cc2cccc4ncccc24)CC3)cc1Cl (centres undefined) | . | . | . | -5%
COc1ccc(CCNC(=O)c2cc3c(=O)n4ccccc4nc3n(Cc3ccco3)c2=N)cc1OC | . | -1% | -9 | -1%
SMILES | CtBP-E1A inh | Eya2 inh | Six1-Eya2 blk | GRP78 ERSR act
CCN(CC)S(=O)(=O)c1ccc(N/N=C/c2ccc(O)cc2O)nc1 | -95* | 3% | -94* | -2%
CCc1nc2cc(C(=O)NC3CCOC(C)(C)C3)cc(NC(=O)c3ccccc3OC)c2n1C (centres undefined) | . | . | . | 5%
NC1=NN=C(N2N=C(c3ccco3)CC2(O)C(F)(F)F)n2ncnc2C1 (centres undefined) | 21 | 4% | -71* | -6%
C[C@@H]1CN(Cc2ccc3c(c2)CN(Cc2cccn2-c2cccnc2)CCO3)C[C@H](C)O1 | . | . | . | -5%
CC(N)c1csc(Nc2ccc(C(=O)NCCCO)cn2)n1 (centres undefined) | -83* | . | -69* | -1%
CCn1c(-c2cccc(OC)c2)nc2cc(NC(C)=O)cc(C(=O)N(C)CC3COCCO3)c21 (centres undefined) | . | . | . | -5%
COc1cc(C(=O)Oc2c(OC)cc(C(=S)N3CCOCC3)cc2OC)cc(OC)c1OC | -2 | -15% | -7 | -1%
O=C(c1ccnc(-n2cnnn2)c1)N1CCOc2ccc(C(O)CCc3ccccc3)cc2C1 (centres undefined) | . | . | . | 0%
COc1ccc(CN2CCOc3ccc(CN4CCN(CCO)CC4)cc3C2)c2ccccc12 | . | . | . | -4%
Cc1ccc(C(NC(=O)C(C)C)c2cc([N+](=O)[O-])c3cccnc3c2O)cc1 (centres undefined) | -96* | 2% | -88* | -3%
CCOC(=O)/C(C#N)=C/c1ccc(OC(=O)c2ccccn2)cc1 | -3 | 2% | -87* | 4%
COc1cc(CCNc2ccc3nnc(-c4ccccc4)n3n2)cc(OC)c1OC | -90* | 7% | -80* | 0%
COc1cc2[nH]c(=S)nc(NCC3CCCO3)c2cc1OC (centres undefined) | -87* | ? | -90* | -2%
COc1cc(/C=N\NC(=O)CNC(=O)C2COc3ccccc3O2)ccc1O (centres undefined) | 0 | -1% | 6 | -3%
CN(C)CC(C)(O)c1ccc2c(c1)CN(Cc1cn(C)c3ccccc13)CCO2 (centres undefined) | . | . | . | -2%
Cc1cc(O)ccc1Nc1nc(-c2sc(N)nc2C)cs1 | -67* | 5% | ? | 3%
Cc1cc2nc3c(=O)[nH]c(=O)[nH]c3nc2c([N+](=O)[O-])c1N | -82* | 42% | -84* | 1%
CCC(=O)NC(c1cccs1)c1cc([N+](=O)[O-])c2cccnc2c1OC (centres undefined) | . | -28% | . | -4%
Clc1ccc(OCc2nc(-c3ccccn3)no2)c(Br)c1 | -1 | -3% | -6 | -9%

Bioassay records deposited in PubChem by National Center for Advancing Translational Sciences (NCATS).
